Measurements from the supplement of paper PMC13380429.

System: Vero E6 infected with SARS-CoV-2
Assay: inhibition of SARS-CoV-2 cytopathic effect; higher = more antiviral protection, active = above 15
Details: 48 h

Measured: inhibition of SARS-CoV-2 cytopathic effect

CCc1cc2cc(OC)c(OC)cc2c(Cc2ccccc2)n1 [moxaverine]
inactive: 1 nM 3.28% | 8.33 nM 0.47% | 100 nM 0.44% | 833.33 nM 0.83% | 10000 nM 4.26%

CCCC(=O)C1CCN(c2ncnc3c2CN(C(=O)c2ccc(-c4ccccc4)cc2)CC3)CC1
inactive: 1 nM -1.91% | 8.33 nM -1.68% | 100 nM 2.34% | 833.33 nM -0.3% | 10000 nM -1.38%

CC1(C)[C@@H](OC(=O)CCC(=O)O)CC[C@]2(C)[C@H]3C(=O)C=C4[C@@H]5C[C@@](C)(C(=O)O)CC[C@]5(C)CC[C@@]4(C)[C@]3(C)CC[C@@H]12
inactive: 1 nM 0.51% | 8.33 nM 0.66% | 100 nM 1.43% | 833.33 nM 1.74% | 10000 nM -1.29%

C[N+](C)(C)CC(O)CC(=O)[O-] (stereo not given) [carnitine-(D/L)]
inactive: 1 nM -1.88% | 8.33 nM -0.98% | 100 nM 0.43% | 833.33 nM 3.52% | 10000 nM 5.12%

CCc1ccc(Cc2ccc3c(c2)[C@]2(OC3)O[C@H](CO)[C@@H](O)[C@H](O)[C@H]2O)cc1 [tofogliflozin]
inactive: 1 nM -0.25% | 8.33 nM 0.93% | 100 nM 0.26% | 833.33 nM 1.52% | 10000 nM -0.4%

COc1ccc2cc1Oc1ccc(cc1)C[C@H]1c3c(cc4c(c3Oc3cc5c(cc3OC)CCN(C)[C@@H]5C2)OCO4)CCN1C [cepharanthine]
active: 10000 nM 21.3%
inactive: 1 nM -0.29% | 8.33 nM -1.27% | 100 nM -1.35% | 833.33 nM -2.66%

CC(=O)[C@H]1CC[C@H]2[C@@H]3CC[C@H]4C[C@H](O)CC[C@]4(C)[C@H]3CC[C@]12C [allopregnanolone]
inactive: 1 nM 0.625% | 8.33 nM 0.465% | 100 nM -0.195% | 833.33 nM 0.8% | 10000 nM -0.82%

CCN(CC)CCOC(=O)C(c1ccccc1)c1ccccc1 [adiphenine]
inactive: 1 nM -1.11% | 8.33 nM -0.19% | 100 nM 2.09% | 833.33 nM 1.64% | 10000 nM -0.25%

Oc1noc2c1CCNC2 [gaboxadol]
inactive: 1 nM -0.68% | 8.33 nM 2.6% | 100 nM 1.13% | 833.33 nM 0.58% | 10000 nM -2.2%

CC(C)(OCc1nn(Cc2ccccc2)c2ccccc12)C(=O)O [bindarit]
inactive: 1 nM -0.08% | 8.33 nM -0.77% | 100 nM 0.47% | 833.33 nM -2.78% | 10000 nM -0.8%

COc1ccc(C(Cl)=C(c2ccc(OC)cc2)c2ccc(OC)cc2)cc1 [chlorotrianisene]
inactive: 1 nM -2.25% | 8.33 nM 0.16% | 100 nM -0.43% | 833.33 nM -2.65% | 10000 nM 5.78%

Cc1cc(OCC(=O)O)cc(C)c1Cc1ccc(O)c(C(C)C)c1 [sobetirome]
inactive: 1 nM 1.8% | 8.33 nM -0.19% | 100 nM -3.41% | 833.33 nM -2.42% | 10000 nM -2.77%

CN1C(=O)N(c2ccc(C#N)c(C(F)(F)F)c2)C(=O)[C@]1(CO)c1ccccc1 [GLPG0492-R-enantiomer]
inactive: 1 nM 2.05% | 8.33 nM 2.68% | 100 nM 0.3% | 833.33 nM 1.61% | 10000 nM 2.02%

CCn1ccnc1CC1COc2ccccc2O1 (stereo not given) [imiloxan]
inactive: 1 nM 2% | 8.33 nM -0.87% | 100 nM -0.32% | 833.33 nM 4.69% | 10000 nM -0.13%

O=c1[nH]c2ccccc2n1CCCN1CCN(C(c2ccccc2)c2ccccc2)CC1 [oxatomide]
inactive: 1 nM -0.36% | 8.33 nM 2.61% | 100 nM 1.85% | 833.33 nM 1.64% | 10000 nM -7.26%

C[C@@H](Oc1ccc(Cl)cc1)c1ccnc2ncnn12
inactive: 1 nM -0.64% | 8.33 nM 0.02% | 100 nM -0.48% | 833.33 nM -2.21% | 10000 nM -3.4%

CN1CCCN(C(c2ccccc2)c2ccc(Cl)cc2)CC1 (stereo not given) [homochlorcyclizine]
inactive: 1 nM 2.1% | 8.33 nM 1.84% | 100 nM 1.43% | 833.33 nM -2.39% | 10000 nM -1.32%

CC(C)C[C@H](CN)CC(=O)O
inactive: 1 nM -2.46% | 8.33 nM -1.59% | 100 nM -0.55% | 833.33 nM -0.08% | 10000 nM 0.02%
